Screens (PubChem BioAssay)
Integrin act MD: activates integrin-mediated alleviation for muscular dystrophy. alpha7betagal myoblasts, beta-gal FDG fluorescence, 48 h. Potency, µM (titrated, usually from 38.3 µM), inactives show at the top dose activation, hits mostly activators. 350,000 compounds, 0.064% hits. AID 624291;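 note: 100% = response of the positive control SU9516; nearly all actives have a fitted effect of over 60% in size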
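Alpha7betagal+/- myoblasts (passage 13) were plated 16-24 hr, then exposed to compounds (1:260 dilution of DMSO stock) for 48 hours at 37C. After MPER lysis, β-galactosidase reporter activity was read as FDG fluorescence (ex 480/em 540) after 30 minutes.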
Mito fusion yeast: blocks mitochondrial division or promotes mitochondrial fusion | Potency, µM (highest dose often 46.1 µM), inactives show top-dose growth rescue (activation), hits mostly activators | AID 485298 | 320,000 compounds, 0.23% hits | S. cerevisiae fusion-defective mutant growth rescue, CellTiterGlo 48 h; note: % of control where 0% means no effect; nearly all actives have a fitted effect of over 45% in size
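Growth-rescue viability read-out: after 48 h at the non-permissive 37C in glycerol/ethanol YPEG, yeast mitochondrial fusion mutants are measured by CellTiterGlo luminescence; compounds (23 nl pinned per well) restoring growth score as division inhibitors or fusion activators.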
MCF10A rereplic: inducers of DNA re-replication in MCF 10A breast cells | 350,000 compounds, 2.9% hits | AID 624296 | MCF 10A DNA re-replication, Hoechst nuclear intensity, 48 h | Potency, µM (titrated, usually from 46.1 µM), for the others: at the highest dose activity, positive = re-replication, most hits filed as activators; note: % of control where 0% means no effect; nearly all actives have a fitted effect of over 50% in size
A-T KAP1 phos: potential ataxia-telangiectasia treatments restoring KAP-1 phosphorylation; F2112 A-T fibroblasts, KAP-1 phosphorylation AlphaLISA; neocarzinostatin DNA damage 30 min before lysis; 320,000 compounds, 0.19% hits; Potency, µM (doses to about 57.5 µM), inactives show at the highest dose activation, hits mostly activators; AID 485349; note: % of control where 0% means no effect; nearly all actives have a fitted effect of over 45% in size
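hTERT-immortalized A-T patient fibroblasts (F2112), 500 cells/well in OPTI-MEM, 1% FBS, got compounds for 60 min, then NCS for 30 min at 37C. Lysates were then assayed for phospho-KAP-1 by AlphaLISA (anti-pKAP1 donor, anti-KAP1 acceptor beads), 6 hr at 25C.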
SW480 rerep: DNA re-replication induction in SW480 cells | SW480 DNA re-replication, Hoechst DNA content imaging, 48 h | Potency, µM (titrated, usually from 46.1 µM), without a hit: at the top dose re-replication activation, most hits filed as activators | 340,000 compounds, 1.8% hits; note: % of control where 0% means no effect; nearly all actives have a fitted effect of over 55% in size
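Image-based read-out: total Hoechst fluorescence of nuclei (405 nm excitation, 500-530 nm emission), with hits raising the fraction of high-intensity nuclei. SW480 colon cells incubated 48 hr with compounds at 37 C.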
Starred values were filed as active, the others as inactive; ? = inconclusive; nt = no result given; ! = not confirmed by another sample; [ ] = remark or other dose. Hits are enriched below; roughly 4.2% of the tested compounds scored in any of these assays. Calls come from the whole dose curve; as a rule, active = well fitted activation curve with a large enough effect; inconclusive = small, poorly fitted or top-dose-only effect; inactive = no such curve, though single readings can be large or run the other way. Potency is the fitted concentration of half-maximal effect.

SMILES	Integrin act MD	Mito fusion yeast	MCF10A rereplic	A-T KAP1 phos	SW480 rerep
O=C(NC(=S)Nc1ccc(N2CCCCC2)c(Cl)c1)c1ccc2c(c1)OCCO2	-35%	2%	9.2µM*	7%	?
O=C(N/N=C/c1ccc2c(c1)OCO2)c1cc(-c2ccc(F)cc2)nc2ccccc12	-13%	16%	3.7µM*	nt	?
Brc1ccc(C2Nc3cccc4cccc(c34)N2)o1	-10%	1%	15µM*	0%	1%
Cc1cc(C)n(-c2ccc(C(=O)N3CC(C)OC(C)C3)cc2)n1 (stereo not drawn)	26%	0%	1%	-1%	2%
CCN(CC(=O)Nc1ccccc1OC)C(=O)CSCC(=O)Nc1ccc(OC)cc1	-14%	-5%	-5%	10%	-4%
O=C(NCC1CCCO1)c1cc2c([nH]c3ccccc32)c(-c2cccc(Cl)c2)n1 (stereo not drawn)	-36%	6%	?	-9%	21µM*
O=[N+]([O-])c1cc(Br)c(O)c(C=Nc2ccc(N3CCOCC3)cc2)c1	7%	19%	?	-2%	12%
CC(C)(C)OC(=O)C[C@H]1C/C=C\C[C@@H](CC(=O)NCCO)C(=O)NCCOC1=O	9%	nt	17%	7%	-7%
COc1cc2c(cc1OC)C(c1ccc(O)cc1)NCC2 (stereo not drawn)	-8%	1%	0%	5%	-2%
COc1ccc(OC)c(/C=C/C(=O)Nc2cccc(S(=O)(=O)N3CCCC3)c2)c1	2%	1%	23µM*	25%	14%
Cc1cc(N)c2ccccc2[n+]1CCCCCCCCCC[n+]1c(C)cc(N)c2ccccc21	nt	2.6µM*	3%[20.6 µM]	nt	-9%[20.6 µM]
CC1=C(n2nnc([N+](=O)[O-])n2)C(c2cccnc2)C(C#N)=C(N)O1 (stereo not drawn)	-30%	-5%	14%	7%	12%
O=C(Oc1cccc([N+](=O)[O-])c1)c1cc(-c2ccccc2)nc2ccccc12	3%[7.66 µM]	0%	-10%	2%	-3%
CCCOc1ccc(S(=O)(=O)NCc2ccc(OC)cc2)cc1	-20%	9%	0%	9%	-5%
Cn1c(C(=O)NCCCN2CCN(c3ccccc3F)CC2)cc2c(=O)[nH]c3ccccc3c21	-15%	0%	23µM*	-2%	16%
CCN(CC)c1ccc(NC(=O)c2cc(Cl)ccc2OC)cc1	-26%	14%	?	nt	-2%
COCCN(C(=O)CCl)C(C(=O)NC1CCCCC1)c1ccccc1C (stereo not drawn)	-48%	11%	?	4%	13µM*
CCOc1ccc2ccccc2c1C1NC(=O)N(C)C(C)=C1C(=O)OCCOC (stereo not drawn)	6.3µM*	16%	-5%	-2%	-3%
O=C(O)CC1CC(c2ccccc2)=NO1 (stereo not drawn)	nt	1%	nt	nt	nt
O=C(COc1cccc2ccccc12)Nc1cc(Cl)ccc1C(=O)O	14%	-3%	6.5µM*	2%	1%
Cc1cccc(C(=O)N2CCc3cc(-c4nc(NC(=O)CN5CCCC5)sc4C)ccc32)c1	-63%	-15%	18µM*	0%	?
COc1ccccc1-c1nc2ccccc2nc1-c1ccccc1	?	22%	?	0%	1%
Oc1ccc(/C=N/Nc2cc(N3CCCC3)nc(N3CCCC3)n2)cc1	-36%	-12%	-7%	-5%	-7%
CC(=O)Nc1ccc2c(c1)Cc1c-2cc(Br)c(N)c1Br	28%	nt	-4%	nt	-2%
Cc1ccc(C(=O)c2no[n+]([O-])c2C(=O)c2ccc(C)cc2)cc1	-66%	9%	7.3µM*	-12%	5.2µM*
SMILES	Integrin act MD	Mito fusion yeast	MCF10A rereplic	A-T KAP1 phos	SW480 rerep
O=C(CCN1C(=O)/C(=C/c2ccccc2Cl)SC1=S)N1CCCC1	-5%	17%	?	-4%	15µM*
CC(C)CC1=C/C(=C/c2ccc(-c3ccccc3)o2)C(=O)O1	-13%	6%	26µM*	-5%	2%
O=C(N/N=C/c1ccc(N2CCOCC2)o1)c1cccc([N+](=O)[O-])c1	33%	-18%	16%	-3%	?
O=C(Nc1ccc([N+](=O)[O-])cc1)c1nc[nH]c1C(=O)NC1CCCCC1	17%	-14%	11%	0%	1%
COc1cc(C(=O)N/N=C(\Cc2ncc[nH]2)c2ccccc2)cc(OC)c1OC	-20%	-1%	18µM*	-5%	?
C/C(CCc1ccccc1)=N\NC(=O)C(=O)Nc1cccc(Cl)c1	2%	6%	0.26µM*	0%	7%
COC(=O)c1sc2nc(C)c([N+](=O)[O-])c(C)c2c1N	32%	-21%	3%	2%	14%
Cc1ccc(S(=O)(=O)NCCC(=O)Nc2ccc(C)cc2C(=O)c2ccccc2)cc1	-11%	25%	2%	-1%	-5%
CC(NCc1cccc(OCc2ccccc2)c1)C(O)c1ccccc1 (stereo not drawn)	-59%	-9%	9%	4%	?
COc1ccc2cc(CN(C)C(=O)CN3C(=O)NC4(CCCC4)C3=O)ccc2c1	2%	nt	nt	nt	nt
CCOc1ccc(Nc2cc(C)c3ccccc3n2)cc1	-14%	-32%	?	1%	17%
CC(=O)NC(c1ccccc1)c1cc(Cl)c2cccnc2c1O (stereo not drawn)	-27%	3%	?	11%	?
Cc1noc(C)c1CSCC(=O)Nc1nc(-c2ccc(F)c(F)c2)cs1	-26%	9%	?	-1%	-5%
Cc1ccc(C)c(NC(=S)N2CCCCC2CO)c1 (stereo not drawn)	-5%	7%	-3%	-3%	-512%[1.84 µM]
O=S(=O)(c1ccc2nc(N3CCN(c4ccccc4F)CC3)ccc2c1)N1CCCCC1	25%	-3%	10%	19%	4%
COC(=O)c1c(C)oc2ccc(N(C(=O)c3ccncc3)S(=O)(=O)c3ccc(C)cc3C)cc12	-29%	22%	15µM*	-1%	24%
Cc1cc(NCc2ccccn2)n2ncc(-c3ccccc3)c2n1	?	4%	12%	3%	0.82µM*
CC12CCC(=O)N1C(C(=O)NCc1ccccc1F)CS2 (stereo not drawn)	-1%	5%	-1%	1%	-2%
CC1(C)Cc2c(cnn2-c2ccc(F)cc2)C(NC(=O)c2ccco2)C1 (stereo not drawn)	-30%	-1%	2%	-2%	-1%
COc1cc(/C=C/C(=O)N2CCC=CC2=O)cc(OC)c1OC	nt	-11%	8.2µM*	30%	?
COc1ccc(Sc2nc(-c3ccccn3)ncc2OC)cc1	-19%	9%	?	2%	9.2µM*
COCc1nnc(NC(=O)CCS(=O)(=O)c2ccccc2)s1	-58%	-26%	?	-4%	15µM*
O=C(NNC(=O)C12CC3CC(CC(C3)C1)C2)c1ccccc1O	7%	23%	10%	0%	?
